SMILES strings stand for the structures. Out of some 230,000 compounds screened, about 1,500 (0.65%) were called active. Roughly 3% stayed inconclusive and do not appear here. Shown is part of a subset that was picked to be rich in actives. Entries that show only a call come without a potency. Values without a mark were called inactive. Calls come from the whole dose curve; as a rule, active = well fitted inhibition curve with a large enough effect; inconclusive = small, poorly fitted or top-dose-only effect; inactive = no such curve, though single readings can be large or run the other way.
Potency is the fitted concentration of half-maximal effect.

Lethal(3)malignant brain tumor-like protein 1 (Homo sapiens), sequence (Q9Y468 whole entry, looked up): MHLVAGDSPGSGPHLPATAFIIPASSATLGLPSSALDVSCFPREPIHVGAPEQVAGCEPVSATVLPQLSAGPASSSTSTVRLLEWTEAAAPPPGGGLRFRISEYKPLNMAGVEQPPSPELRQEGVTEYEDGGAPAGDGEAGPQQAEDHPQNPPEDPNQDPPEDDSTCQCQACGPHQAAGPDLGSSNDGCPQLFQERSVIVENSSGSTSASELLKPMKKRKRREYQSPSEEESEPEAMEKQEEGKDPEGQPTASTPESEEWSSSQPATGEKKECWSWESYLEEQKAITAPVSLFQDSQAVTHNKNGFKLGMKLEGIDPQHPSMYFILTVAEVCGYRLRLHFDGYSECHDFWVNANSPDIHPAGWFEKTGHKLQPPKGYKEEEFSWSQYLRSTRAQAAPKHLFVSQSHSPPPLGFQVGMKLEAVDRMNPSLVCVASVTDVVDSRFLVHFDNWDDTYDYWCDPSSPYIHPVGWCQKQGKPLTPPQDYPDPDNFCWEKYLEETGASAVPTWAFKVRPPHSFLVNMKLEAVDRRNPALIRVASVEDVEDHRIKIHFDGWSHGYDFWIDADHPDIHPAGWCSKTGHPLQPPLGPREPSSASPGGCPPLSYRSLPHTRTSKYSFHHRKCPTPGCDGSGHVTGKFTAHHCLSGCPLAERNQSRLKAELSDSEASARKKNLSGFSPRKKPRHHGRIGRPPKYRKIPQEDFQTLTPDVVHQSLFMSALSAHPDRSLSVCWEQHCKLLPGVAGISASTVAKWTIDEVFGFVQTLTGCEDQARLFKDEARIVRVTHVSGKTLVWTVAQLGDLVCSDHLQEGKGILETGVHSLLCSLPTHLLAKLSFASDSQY

The target in this assay is Lethal(3)malignant brain tumor-like protein 1 (Homo sapiens) (UniProt Q9Y468). As to the kind of experiment: qHTS Assay for the Inhibitors of L3MBTL1. Note: nearly all actives have a fitted effect of over 60% in size. As to conditions: AlphaScreen L3MBTL1–H3K9me1 peptide binding; series mostly up to 57.1 µM. In a few lines:
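First, the protein-peptide complex forms for 30 min at room temperature (L3MBTL1 50 nM, biotinylated H3K9me1 peptide 75 nM). Next, compounds are pin-transferred and incubated 30 min. Finally, AlphaScreen beads are added and read after 30 min.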
(In general: In qHTS, concentration-response curves come from the screen itself.)
As to `O=c1cc(N2CCN(Cc3ccccc3)CC2)c(-c2ccccc2)n[nH]1`, the Potency result is “inactive”.
Same read-out and setting: the entry for `Cc1ccc(NC(=O)CCNC(=O)c2ccc([N+](=O)[O-])cc2)cc1S(=O)(=O)N1CCOCC1` is “inactive”.
Regarding `CC[C@]12c3[nH]c4ccc(OC)cc4c3CCN1C(=O)C(CC(=O)NCCN1CCOCC1)C[C@@H]2C(=O)N1CCN(C(=O)C2CC2)CC1` (stereo partly specified), the Potency entry was “inactive”.
For `Cn1cccc1/C=C1\SC(=O)N(CC(=O)Nc2ccc(F)cc2)C1=O`, the Potency entry was “inactive”.
`COc1ccc(CCNC(=S)N2CCN(S(=O)(=O)c3ccc(F)cc3)CC2)cc1`: the Potency entry is “inactive”.
For `CSC1=N/C(=C\C=C\c2cccs2)C(=O)S1`, the Potency was 20 µM (active).
On the same count and under the same terms, the entry for `CC(C)(C)NS(=O)(=O)NC(=O)C1=C(N2CCCC2)COC1=O` is “inactive”.
On the same count and under the same terms, the figure for `COCCNC(=O)Nc1ccc2nc(-c3ccco3)c(-c3ccco3)nc2c1` is 2.82 µM (active).
Same read-out and setting: the entry for `CCOC(=O)/C=c1\s/c(=C\c2ccccc2OC)c(=O)n1CC(=O)N1CCOCC1` is “inactive”; for `CCCn1c(C)cc(/C=C(\C#N)C(=O)OCC(=O)N(C)c2c(N)n(Cc3ccccc3)c(=O)[nH]c2=O)c1C` it is “inactive”; for `CC(C)c1ccc(Nc2ncccc2C#N)cc1` it is “inactive”.
For the molecule `Cc1ccccc1NC(=S)NC(=O)Cc1ccc(Cl)cc1`, the Potency entry was “inactive”.
The same measure, in the same setting: the entry for `CC1(C)Cc2c(C#N)c(SCc3nc4ccccc4[nH]3)nc(N3CCOCC3)c2CO1` is “inactive”; for `Cc1ccc(/C([O-])=C(/C(=S)NCc2ccco2)[n+]2ccccc2)cc1[N+](=O)[O-]` it is 10 µM (active); for `Cc1csc(SCC(=O)N(c2ccccc2)C(C)C)n1` it is “inactive”.
On the same count and under the same terms, the entry for `COc1ccccc1-c1sc2ccccc2c1C#CC1(O)CCCCC1` is “inactive”; for `COC(=O)[C@]1(C)CCC[C@@]2(C)C3CC[C@]4(OC(C)=O)C[C@@]3(CCC21)CC4=NO` (stereo partly specified) it is “inactive”.
Still for that read-out and setting: the entry for `CCCCC[C@@H]1C=C(C(=O)O)[C@H](c2ccc(C#N)cc2)N1S(=O)(=O)c1ccc(C)cc1` is “inactive”; for `CCCc1nc2c(c(=O)c3ccccc3n2C)c(=O)n1-c1cc(C)cc(C)c1` it is “inactive”; for `COc1ccc(-c2nnc(SC(C)C(=O)NC3CC3)o2)cc1` (stereo unspecified) it is “inactive”.
With `CCOc1cccc(NC(=O)CC#N)c1`, the activity, negative = inhibition was -26.1% [at 11.4 µM].
For the molecule `CCOC(=O)[C@@H]1[C@H]2COc3cc(OC)ccc3[C@@H]2N2C(=O)N(c3cccc(C)c3)C(=O)[C@@]12C`, the Potency entry was “inactive”.
Still for that read-out and setting: the entry for `COCC(=O)N1CCCC(C(=O)c2ccc(C(F)(F)F)cc2)C1` (stereo unspecified) is “inactive”; for `CCN(C(=O)Cc1nc(N)n[nH]1)C1(C(=O)Nc2ccccc2)CCCCC1` it is 11.2 µM (active).
The same measure, in the same setting: next, `O=C1c2ccccc2C(=O)c2c1cccc2N1CCN(CCO)CC1`: “inactive”.
On to `COC(=O)c1ccc(CNC(=O)c2ccc(S(=O)(=O)N3CCCCCC3)cc2)cc1`, for which the Potency result is “inactive”.
